From PubChem
TGFb inhibitor: inhibitors of TGF-b signaling. HepG2 CAGA-GFP TGF-b/SMAD3 reporter, GFP fluorescence, 18 h; TGF-beta stimulated, 500 pg/mL final. Potency, µM (series often up to 46.1 µM), for inactives: at the highest dose activity, negative = inhibition, actives largely listed as inhibitors. 1.2% of 410,000 active. AID 588855; note: potency is the fitted concentration of half-maximal effect; % is set by controls: 0 for no effect and ±100 for the full control effect; nearly all actives have a fitted effect of over 65% in size
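Inhibition was scored as loss of TGF-beta-induced (500 pg/mL final, 18 hours, 37 degrees C) GFP in HEPG2 cells carrying a CAGA-GFP reporter, in DMEM with 1% FBS. Well GFP was summed per cell; Activity was normalised to unstimulated and stimulated DMSO wells, then concentration-response fitting.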
HepG2 tox: HepG2 cytotoxicity, counter-screen for TGF-b inhibitors; HepG2 CAGA-GFP viability, ATP luminescence, 18 h; Potency, µM (doses to about 46.1 µM), for inactives: at the highest dose activity change, negative = cytotoxicity, actives largely listed as cytotoxic; 0.76% of 410,000 active; note: potency is the fitted concentration of half-maximal effect
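CellTiter-Glo luminescence gave cytotoxicity after 18 hours at 37 degrees C. The cells were HepG2 CAGA-GFP in 1% FBS DMEM, stimulated with 500 pg/mL TGF-beta after compound addition. %Activity was normalised to no-cell wells (complete cell-killing) and DMSO (no toxicity), and curves were fitted and classified.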
TDP1 cell CPT: growth inhibition of DT40 Tdp1-/-;hTDP1 cells with camptothecin (screen for TDP1 inhibitors). Potency, µM (doses to about 46.2 µM), without a hit: at the top dose activity change, negative = growth inhibition, usual class: inhibitors. chicken DT40 Tdp1-/-;hTDP1 cells + 20 nM CPT, ATP luminescence, 48 h. 12% of 420,000 active; note: potency is the fitted concentration of half-maximal effect; % is set by controls: 0 for no effect and ±100 for the full control effect; nearly all actives have a fitted effect of over 55% in size
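Chicken DT40 Tdp1-/- cells complemented with human TDP1, 400 cells/well, exposed to compounds plus 20 nM camptothecin for at least 48 h at 37 C; viability read as ATP content by CellTiter-Glo luminescence.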
DT40 TDP1 no CPT: qHTS for Inhibitors of human tyrosyl-DNA phosphodiesterase 1 (TDP1): qHTS in cells in absence of CPT | 15% of 420,000 active | AID 686978, 2013 | DT40 Tdp1-/- hTDP1 cells, no CPT, ATP luminescence, 48 h | Potency, µM (top dose mostly 46.2 µM), without a hit: top-dose activity change, negative = growth inhibition, most hits filed as inhibitors; note: potency is the fitted concentration of half-maximal effect; % is set by controls: 0 for no effect and ±100 for the full control effect; nearly all actives have a fitted effect of over 55% in size
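Camptothecin absent (DMSO only). Human TDP1-complemented DT40 knockout cells, 400 cells/well, 37 °C for minimum 48 hr; ATP measured via CellTiter-Glo, 30 min dark incubation, luminescence.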
TDP1 inh: inhibitors of human tyrosyl-DNA phosphodiesterase TDP1; recombinant TDP1, AlphaScreen DNA substrate cleavage; 0.28% of 350,000 active; Potency, µM (titrated, usually from 130 µM), inactives show at the top dose activity change, negative = inhibition, actives largely listed as inhibitors; AID 485290; note: potency is the fitted concentration of half-maximal effect; % is set by controls: 0 for no effect and ±100 for the full control effect; nearly all actives have a fitted effect of over 40% in size
Target sequence (Q9NUW8 whole entry, looked up): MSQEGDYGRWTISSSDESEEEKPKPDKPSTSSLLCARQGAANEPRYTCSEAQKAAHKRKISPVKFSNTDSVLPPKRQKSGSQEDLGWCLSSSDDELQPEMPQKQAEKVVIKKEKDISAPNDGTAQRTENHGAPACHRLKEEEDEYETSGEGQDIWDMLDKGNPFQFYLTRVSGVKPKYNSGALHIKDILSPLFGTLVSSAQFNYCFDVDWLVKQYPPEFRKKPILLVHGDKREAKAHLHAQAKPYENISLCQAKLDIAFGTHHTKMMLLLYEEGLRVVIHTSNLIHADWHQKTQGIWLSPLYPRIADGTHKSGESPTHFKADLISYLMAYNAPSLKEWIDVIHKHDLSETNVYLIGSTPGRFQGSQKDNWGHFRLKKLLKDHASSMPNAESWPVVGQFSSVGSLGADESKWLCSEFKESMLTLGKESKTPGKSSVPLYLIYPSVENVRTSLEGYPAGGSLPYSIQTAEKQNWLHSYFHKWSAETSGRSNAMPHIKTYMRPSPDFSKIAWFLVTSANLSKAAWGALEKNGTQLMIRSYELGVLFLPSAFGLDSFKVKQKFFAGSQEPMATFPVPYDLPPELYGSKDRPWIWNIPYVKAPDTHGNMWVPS
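Enzyme-compound mixtures sat 15 min at room temperature, followed by a 5 min reaction with 15 nM final substrate and 10 min with AlphaScreen beads. Recombinant human Tdp1 was used at 1 nM final.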
IL1B secr inh: inflammasome signaling inhibition, IL-1 beta readout; THP-1 LPS/ATP IL-1B secretion, AlphaLISA, 16 h; hits give low values; 4.7% of 360,000 active; activity change, % at 57.5 µM; AID 743279; in the data active = activity change below about -50%; inconclusive = mostly about -30% to -49%; note: % is set by controls: 0 for no effect and ±100 for the full control effect
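THP-1 cells pretreated 1 hr with compounds (up to 57.5 uM final), then stimulated with LPS (250 ng/mL final) plus ATP (1.25 mM final); secreted IL-1B measured by AlphaLISA after 16 hr, decreased signal indicating inhibition.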
An asterisk follows results filed as active; i = inactive; ? = inconclusive; nt = no result shown; [ ] = dose if it differs, or a comment. The list is not random: actives were taken first. Their share in the collection is about 18%. Unless noted, calls come from the whole dose curve; as a rule, active = well fitted curve in the direction sought with a large enough effect; inconclusive = small, poorly fitted or top-dose-only effect, or another doubt; inactive = no such curve, though single readings can be large; an effect the other way counts as inactive or inconclusive.

SMILES	TGFb inhibitor	HepG2 tox	TDP1 cell CPT	DT40 TDP1 no CPT	TDP1 inh	IL1B secr inh
CCOc1ccc(-c2c(=O)n(O)c3ccccc3[n+]2[O-])cc1	-3%	-7%	?	13µM*	nt	-1
NC(N)=NCCC[C@H](NC(=O)CC1(CC(=O)N2CCN(C3c4ccccc4NC(=O)c4ccccc43)CC2)CCCC1)C(=O)NCCn1c(=O)n(-c2ccccc2)n(-c2ccccc2)c1=O (stereo not given in full)	nt	nt	nt	nt	10%	nt
Cn1c(=O)c2c(nc(CN3CCN(Cc4ccccc4)CC3)n2Cc2ccc(F)cc2)n(C)c1=O	?	-38%	?	?	0%	16
Cc1ccc(-c2nn(-c3ccccc3)cc2NC(=O)CCl)cc1	?	-106%	3.3µM*	2.6µM*	3%	-100*
CCN(c1ccccc1)S(=O)(=O)c1ccc(OC)c(NC(=O)CN2C(=O)NC(C)(C)C2=O)c1	9%	3%	-14%	-1%	0%	-5
CCCCCCCN(C(=O)CCl)c1cccc(C)c1	?	-28%	?	23µM*	-1%	-105*
COc1cccc(NC(=O)C2(C)CCN2CCc2ccccc2)c1 (stereo not given)	0%	-9%	23µM*	?	nt	17
Cc1ccc(C(=O)n2c(-c3ccccc3)cnc2SCC(=O)Nc2ccc(C)cc2C)cc1	?	-9%	?	26µM*	8%	-29
COc1ccc(C/C(C)=N/NC(=S)Nc2ccc(Cl)cc2)cc1	-16%	8%	15µM*	12µM*	-3%	44
Cc1ccc(NC(=O)C2CCN(c3cc(C)nc4c(-c5ccc(Cl)cc5)c(C)nn34)CC2)c(C)c1	-7%	-2%	4%	-1%	6%	nt
CCCc1nc2c3ccccc3ccn2c1Cc1ccccc1	?	-8%	18µM*	21µM*	nt	29
Cc1ccc(C(=O)Nc2ccsc2C(=O)O)cc1	-6%	-55%	?	15µM*	nt	-28
O=S(=O)(c1cccc(Cl)c1)N1CCSc2ccccc21	-28%	-29%	-12%	-4%	-9%	18
C#CCN1C=CC(=O)[C@@H](OC(=O)Nc2ccc(Cl)cc2)[C@H]1c1ccccc1Br	?	-6%	21µM*	23µM*	nt	-10
O=C(CSc1nnc(-c2cccs2)n1C1CC1)NC1CCS(=O)(=O)C1 (stereo not given)	-3%	-2%	-12%	8%	0%	12
CN1C[C@H]2CON(C)[C@H]2C[C@H]1c1cccc(N2CCOCC2)c1	-1%	0%	-2%	7%	nt	-20
ON=C1CCC2CCCCC2C1 (stereo not given)	-11%	1%	-4%	-12%	nt	-15
COc1ccc(C(CNC(=O)Cc2ccc(-c3ccccc3)cc2)N(C)C)cc1 (stereo not given)	-9%	-28%	21µM*	18µM*	4%	-28
Cc1ccc(S(=O)(=O)c2ccc(Cl)cc2)cc1S(=O)(=O)N1CCN(C)CC1	-18%	-17%	14µM*	?	0%	3
COc1c2ccoc2c(OC(C)=O)c2oc(C)cc(=O)c12	10%	7%	-22%	?	nt	-51*
CCNc1nc(NCC)n2c(SC(C(=O)Nc3cc(C)ccc3C)c3ccccc3)nnc2n1 (stereo not given)	-1%	-15%	?	12µM*	2%	?
Cc1cc(C)cc(NC(=O)CCCN2C(=O)COc3ccc(C)cc32)c1	nt	-23%	?	?	-3%	nt
COC(=O)c1ccc(OCC2c3cc(OC)c(OC)cc3CCN2C(=O)COc2ccc(Cl)cc2)cc1 (stereo not given)	33%	0%	21µM*	29µM*	10%	nt
CCOC(=O)c1c(N)sc2c1CCN(CCc1ccccc1)C2	?	0%	?	?	nt	5
Cn1nc(C(F)(F)F)c2cc(C(=O)Nc3ccc(F)c(Cl)c3)sc21	-1%	-15%	11%	?	9%	nt
SMILES	TGFb inhibitor	HepG2 tox	TDP1 cell CPT	DT40 TDP1 no CPT	TDP1 inh	IL1B secr inh
O=C(CN1CCCC1)Nc1ccccc1Cl	-13%	11%	-3%	0%	-5%	-1
C=CCNC(=O)C(=O)NCC1CCCN1S(=O)(=O)c1cccs1 (stereo not given)	17%	0%	-2%	-5%	-7%	1
CN(CC1CCCO1)S(=O)(=O)c1ccc(C(=O)Nc2ccccc2F)cc1 (stereo not given)	1%	-15%	1%	?	nt	i
Cc1ccc(C)c(OC2=NS(=O)(=O)c3ccccc32)c1	-3%	0%	18µM*	21µM*	-18%	3
C=CCOC(=O)Nc1nc(CCNC(=O)OC(C)(C)C)c(C(=O)OC)s1	nt	nt	-15%	-17%	nt	-19
Cc1nnc(SC(C)C(=O)Nc2ccc(Cl)cc2Cl)[nH]c1=O (stereo not given)	1%	-17%	-12%	9%	0%	28
N=c1sccn1CC(=O)Nc1cccc(S(=O)(=O)N2CCCCCC2)c1	-2%	1%	?	21µM*	5%	-2
COc1cc(OC)c(NC(=O)c2cnn(-c3ccccc3)c2-n2cccc2)cc1Cl	-2%	11%	-3%	-22%	-3%	nt
COc1cc(OC)cc(C(=O)Nc2cccc(C(C)=O)c2)c1	3%	-23%	-10%	-15%	-5%	4
COc1ccc(-c2c(C(=O)c3ccccc3)[nH]c(N)c2C(=O)NC2CC2)cc1OC	nt	nt	-24%	?	nt	-3
COc1ccc(CNc2ccc3c(c2)CCC3)cc1Br	-3%	0%	-12%	0%	7%	13
Cc1cc(N2CCC(C)CC2)nc2ccc(NC(=O)CCC(=O)N3CCN(c4cccc(C(F)(F)F)c4)CC3)cc12	-18%	-30%	3.3µM*	2.3µM*	6%	nt
Cc1ccc(-n2nnc3c(=O)n(CC(=O)NCc4ccco4)cnc32)cc1	0%	12%	?	?	-2%	4
CC(Oc1ccc(F)cc1)C(=O)Nc1ccccc1C(=O)N1CCCCC1 (stereo not given)	-21%	-11%	15µM*	?	-1%	11
CN(C)CC(O)COc1cccc(OCC(O)CN(C)C)c1 (stereo not given)	-1%	-7%	14%	-3%	0%	-6
CC(C)NC(=O)Cn1ncn2c(cc3cc(F)ccc32)c1=O	2%	-9%	20%	20%	8%	nt
CCOC(=O)c1c(S(=O)(=O)N2CCCC(C(=O)N(C)Cc3ccccc3)C2)c(C)n(C)c1C (stereo not given)	21%	-7%	12µM*	?	4%	nt
CC1(C(=O)NS(=O)(=O)c2cccs2)CCN1C(=O)CC1CC1 (stereo not given)	19%	16%	-2%	-15%	nt	21
